Test [1] is described as follows: Human pregnane X receptor (PXR) small molecule agonists, qHTS cell viability counter screen (AID 1346977). Note: nearly all actives have a fitted effect of over 50% in size. Note: potency is the fitted concentration of half-maximal effect. The method in brief: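 Fluorescence read-out (CellTiter-Fluor) of viability in PXR-Luc HepG2 cells, multiplexed with the luciferase agonist read. Compounds in DMSO added after 5hr plating; 24hr total exposure at 37C, 5% CO2.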
In general terms: Quantitative high-throughput screening tests each substance at several concentrations.

Test [2] in a line: Caspase-3/7 induction in HepG2 cells by small molecules, qHTS assay (AID 1346978). Note: nearly all actives have a fitted effect of over 15% in size. The method in brief:
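Wild-type HepG2 cells, 2,000/well, settled 5 hr at 37 C and 5% CO2, then compound-treated for 17 hr; caspase-3/7 activity read by luminescent Caspase-Glo 3/7 after 30 min at room temperature.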

A short description of test [3]: Caspase-3/7 induction in CHO-K1 cells by small molecules, qHTS cell viability counter screen (AID 1346979). Note: nearly all actives have a fitted effect of over 35% in size. Note: potency is the fitted concentration of half-maximal effect. In outline: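 CHO-K1 wt, 1,500 cells/well; 5hr pre-incubation 37C/5% CO2; compound pin transfer (DMSO); 16hr exposure; CellTiter-Fluor added, 1hr, fluorescence read.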
Test [4] can be described thus: Caspase-3/7 induction in CHO-K1 cells by small molecules, qHTS assay (AID 1346980). Note: nearly all actives have a fitted effect of over 15% in size. In outline: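 Wild-type CHO-K1 cells exposed to compounds for 17hr at 37 C, 5% CO2. Caspase-3/7 activity then measured by Caspase-Glo 3/7 luminescence after 30min at room temperature.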
The nature of test [5]: Caspase-3/7 induction in HepG2 cells by small molecules, qHTS cell viability counter screen (AID 1346981). For activity change, negative = cytotoxicity: series mostly up to about 92 µM. Note: nearly all actives have a fitted effect of over 30% in size. Note: potency is the fitted concentration of half-maximal effect. The method in brief:
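CellTiter-Fluor fluorescence measured viability in the same wells used for Caspase-Glo 3/7. HepG2 (wild type) at 2,000 cells/well were pre-incubated 5 hr, dosed, and given reagent at 16 hr, with 1 hr further at 37C.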

Test [6] has as its target Nuclear receptor subfamily 1 group I member 2 (Homo sapiens) (UniProt O75469). Briefly: Human pregnane X receptor (PXR) small molecule agonists, qHTS assay (AID 1346982). Note: nearly all actives have a fitted effect of over 35% in size. Note: potency is the fitted concentration of half-maximal effect. In outline: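 Agonist mode: luminescence from ONE-Glo after 24 h compound exposure at 37C in HepG2 cells carrying hPXR-responsive CYP3A4 luciferase, plated in charcoal-stripped serum medium 5 h beforehand.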

Test [7] concerns the target Cytochrome P450 2D6 (Homo sapiens) (UniProt P10635). The test can be described thus: Cytochrome P450 Family 2 Subfamily D Member 6 (CYP2D6) small molecule antagonists: luciferase reporter qHTS assay (AID 1671196). For activity change, negative = inhibition: series mostly up to about 120 µM. Note: nearly all actives have a fitted effect of over 50% in size. Note: potency is the fitted concentration of half-maximal effect. The method in brief: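 CYP2D6 activity was followed as luminescence from its luciferin product after a 1 h NADPH-driven reaction at room temperature. Enzyme-substrate mix and compound were pre-incubated for 10 min, and the signal was read 20 min after adding detection reagent.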

Test [8] addresses Nuclear receptor subfamily 1 group I member 2 (Rattus norvegicus) (UniProt Q9R1A7). The test can be described thus: Rat pregnane X receptor (rPXR) activation by small molecules, qHTS assay (AID 1346983). Note: nearly all actives have a fitted effect of over 20% in size. To be noted: rPXR luciferase reporter cells, One-Glo luminescence, 24 h; max activation: stronger effect = higher value. In outline: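 Cell-based rPXR activation assay: rPXR cells, 2,000 per well, rested 5hr at 37 C, then exposed to compounds in DMSO for 24 hr at 37 C. Luciferase activity read by One-Glo luminescence after 30 min at room temperature.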

Test [9] concerns the target Nuclear receptor subfamily 1 group I member 2 (Homo sapiens) (UniProt O75469). Briefly: Human pregnane X receptor (PXR) activation by small molecules, qHTS assay (AID 1346985). Note: nearly all actives have a fitted effect of over 40% in size. The method in brief:
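DPX-2 cells (HepG2 co-transfected with a PXR response element and a CYP3A4-promoter luciferase construct) were seeded at 2,000 per well, rested 5 hr at 37C, then exposed to DMSO-dissolved compounds for 24 hr. Activation was read as luciferase luminescence.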

Test [10] shares this target. The test can be described thus: CYP3A4 induction through human pregnane X receptor (PXR) by small molecules, qHTS assay (AID 1346984). Note: nearly all actives have a fitted effect of over 40% in size. In outline: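 Read-out is luminescence after One-Glo addition, following a 3 hr, 37C incubation with Luciferin-IPA CYP3A4 substrate (3uM final). Before that, compounds were on DPX-2 cells (HepG2 co-transfected with PXR element plus CYP3A4-promoter luciferase) for 24 hr at 37C.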

A number with no mark means an inactive call. Records with an inconclusive call do not appear. Activity calls are given as the source filed them. Calls come from the whole dose curve; as a rule, active = well fitted curve in the direction sought with a large enough effect in the repeat runs; inconclusive = weak or mixed curves; inactive = no such curve, though single readings can be large; an effect the other way counts as inactive or inconclusive.
% is set by controls: 0 for no effect and ±100 for the full control effect.

Chain of Nuclear receptor subfamily 1 group I member 2 (Rattus norvegicus) (Q9R1A7 whole entry, looked up): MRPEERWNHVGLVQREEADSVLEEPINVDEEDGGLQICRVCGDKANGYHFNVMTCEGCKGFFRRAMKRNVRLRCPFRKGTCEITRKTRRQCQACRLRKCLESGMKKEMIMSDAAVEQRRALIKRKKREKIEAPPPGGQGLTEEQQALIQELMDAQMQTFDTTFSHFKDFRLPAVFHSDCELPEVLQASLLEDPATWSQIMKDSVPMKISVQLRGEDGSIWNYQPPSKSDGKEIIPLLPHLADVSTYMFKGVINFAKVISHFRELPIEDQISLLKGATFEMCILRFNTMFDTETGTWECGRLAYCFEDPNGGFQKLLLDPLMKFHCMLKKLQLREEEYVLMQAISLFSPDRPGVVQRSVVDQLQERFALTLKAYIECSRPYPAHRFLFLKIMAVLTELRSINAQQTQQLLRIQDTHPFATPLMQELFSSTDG
Chain of Cytochrome P450 2D6 (Homo sapiens) (P10635 whole entry, looked up): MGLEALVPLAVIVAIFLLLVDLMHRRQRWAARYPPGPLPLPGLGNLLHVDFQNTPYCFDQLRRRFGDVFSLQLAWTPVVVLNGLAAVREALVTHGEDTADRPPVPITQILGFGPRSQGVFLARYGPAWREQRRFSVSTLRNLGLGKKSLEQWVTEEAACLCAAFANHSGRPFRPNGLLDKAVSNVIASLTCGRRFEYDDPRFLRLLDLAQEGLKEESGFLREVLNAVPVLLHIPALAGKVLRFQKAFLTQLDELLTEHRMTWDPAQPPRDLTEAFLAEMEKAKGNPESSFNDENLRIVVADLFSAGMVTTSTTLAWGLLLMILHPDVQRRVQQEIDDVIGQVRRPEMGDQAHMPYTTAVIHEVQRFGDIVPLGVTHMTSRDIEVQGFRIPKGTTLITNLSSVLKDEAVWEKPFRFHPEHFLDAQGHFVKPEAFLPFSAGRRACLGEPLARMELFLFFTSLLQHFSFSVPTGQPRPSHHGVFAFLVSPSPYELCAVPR
Chain of Nuclear receptor subfamily 1 group I member 2 (Homo sapiens) (O75469 whole entry, looked up): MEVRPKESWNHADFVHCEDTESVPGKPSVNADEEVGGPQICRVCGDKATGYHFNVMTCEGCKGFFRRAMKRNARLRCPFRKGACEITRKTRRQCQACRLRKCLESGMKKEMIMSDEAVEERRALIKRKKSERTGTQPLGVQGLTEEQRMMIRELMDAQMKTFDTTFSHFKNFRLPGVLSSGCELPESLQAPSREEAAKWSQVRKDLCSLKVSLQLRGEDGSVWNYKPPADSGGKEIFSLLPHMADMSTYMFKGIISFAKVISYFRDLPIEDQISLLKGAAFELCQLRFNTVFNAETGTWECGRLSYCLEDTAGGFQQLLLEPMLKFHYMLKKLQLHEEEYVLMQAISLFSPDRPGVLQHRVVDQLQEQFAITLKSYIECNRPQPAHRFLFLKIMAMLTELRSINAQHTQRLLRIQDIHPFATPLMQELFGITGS

Turning to `CCCCNCCCC`, the Potency entry in test [1], in test [2], in test [3], in [5] and in [6] was “inactive” in each case. In addition, the call in test [4] was inactive.
Regarding `CCCc1c2oc(C(=O)O)cc(=O)c2cc2c(=O)cc(C(=O)O)n(CC)c12`, the Potency entry in test [1], in [2], in [3], in test [5], in test [6] and in test [7] was “inactive” throughout. Moreover, the result in [4] was inactive.
In the case of `CC1=NN(c2cc(Cl)c(S(=O)(=O)O)cc2Cl)C(=O)C1N=Nc1ccc(S(=O)(=O)O)cc1` (stereo unspecified), the Potency was 54.5 µM (active) in [1], 54.5 µM (active) in test [3] and 48.6 µM (active) in test [5]. In addition, the Potency entry in test [2], in [6] and in test [7] was “inactive” in each case. In addition, the result in test [4] was inactive.
Regarding `C1CCOC1`, the Potency result in [1], in test [2], in test [3] and in test [5] was “inactive” throughout. Besides, the molecule was classed as inactive in test [4].
As to `O=c1[nH]c(=O)n([C@H]2C[C@H](O)[C@@H](CO)O2)cc1C(F)(F)F`, the Potency result in test [1], in [2], in [3], in test [5], in test [6] and in test [9] was “inactive” each time. Also, the Potency result in test [7] was “inactive”. Moreover, the result in test [4] was inactive. Further, the max activation in test [8] is 3.55%.
Regarding `CCCNC(C)(C)COC(=O)c1ccccc1`, the Potency result in test [1], in test [2], in test [3] and in [5] was “inactive” throughout. Besides, the result in [4] was inactive.
Consider `CC(CNC1CCCCC1)OC(=O)c1ccccc1` (stereo unspecified), for which the Potency entry in test [1], in test [2], in test [3] and in test [5] was “inactive” throughout. Moreover, the call in [4] was inactive.
For the molecule `CCN(O)CC`, the Potency in test [1] was 30 µM (active); in test [3] it was 26.7 µM (active); in [6] it was 59.8 µM (active). Also, the Potency entry in [2], in [5] and in test [7] was “inactive” each time. The molecule was called inactive in [4].
As to `C[C@@H]1CN(c2c(F)c(N)c3c(=O)c(C(=O)O)cn(C4CC4)c3c2F)C[C@H](C)N1`, the activity change, negative = cytotoxicity is 5.72% [at 19 µM] in test [1], 5.21% [at 19 µM] in test [3] and -0.6% [at 19 µM] in test [5]. Besides, the caspase activation in test [2] was 0.598% [at 19 µM]. The caspase-3/7 activation in test [4] was -1.56% [at 19 µM]. In addition, in test [6], the activation is -7.57% [at 19 µM]. Besides, the max activation in test [8] is -3.87%. The Potency result in test [10] and in test [9] was “inactive” throughout. In addition, the activity change, negative = inhibition in [7] was -4.41% [at 23.6 µM].
Take `CCC(=O)Nc1ccc(O)cc1`: the Potency entry in test [1], in test [2], in [3], in test [5], in [6] and in test [10] was “inactive” throughout. Further, the Potency entry in test [9] and in test [7] was “inactive” each time. For the same molecule, the molecule was called inactive in test [4]. Further, the max activation in test [8] is -1.74%.
`C[C@@H]1CN(c2c(F)c(F)c3c(=O)c(C(=O)O)cn(C4CC4)c3c2F)C[C@H](C)N1`: the activity change, negative = cytotoxicity in [1] is 6.01% [at 19 µM]; in [3], 0.544% [at 19 µM]; in test [5], 0.129% [at 19 µM]. For the same molecule, the caspase activation in test [2] was -1.23% [at 19 µM]. Also, the caspase-3/7 activation in test [4] was 0.203% [at 19 µM]. Further, the activation in [6] was -4.26% [at 19 µM]. Besides, the max activation in [8] is -2.98%. Moreover, the Potency result in [10] and in [9] was “inactive” each time. Also, the activity change, negative = inhibition in test [7] was -28.8% [at 23.6 µM].
As to `O=CCCc1ccccc1`, the Potency entry in [1], in test [2], in test [3] and in test [5] was “inactive” throughout. Besides, the call in [4] was inactive.
For the molecule `CC(C)O`, the Potency result in test [1], in test [2], in test [3], in test [5], in test [6] and in test [10] was “inactive” throughout. The Potency result in [9] and in [7] was “inactive” throughout. Also, in test [4], the call was inactive. Besides, the max activation in test [8] is -2.1%.
Take `CCc1nnc(NS(=O)(=O)c2ccc(N)cc2)s1`: the Potency entry in test [1], in [2], in test [3], in test [5], in test [6] and in test [10] was “inactive” in each case. The Potency result in test [9] and in test [7] was “inactive” throughout. The call in [4] was inactive. The max activation in test [8] was -2.73%.
Consider `CC(=O)N(CC(O)CN(C(C)=O)c1c(I)c(C(=O)NCC(O)CO)c(I)c(C(=O)NCC(O)CO)c1I)c1c(I)c(C(=O)NCC(O)CO)c(I)c(C(=O)NCC(O)CO)c1I` (stereo unspecified), for which the Potency entry in [1], in test [2], in [3], in test [5], in test [6] and in [10] was “inactive” in each case. In addition, the Potency result in test [9] and in [7] was “inactive” in each case. For the same molecule, the outcome in [4] was inactive. Also, in test [8], the max activation is -0.58%.
As to `CC(C)S`, the Potency entry in test [1], in [2], in [3], in test [5] and in test [6] was “inactive” in each case. Also, the call in test [4] was inactive.
For `Cc1cc(NS(=O)(=O)c2ccc(N)cc2)nc(C)n1`, the Potency entry in [1], in [2], in [3], in test [5], in [6] and in test [10] was “inactive” throughout. Further, the Potency result in test [9] and in test [7] was “inactive” each time. Moreover, in [4], the outcome was inactive. Further, in test [8], the max activation was 1.05%.
`CCCCCCCCCCCCCCCCOP(=O)([O-])OCC[N+](C)(C)C`: the Potency result in [1], in test [2], in [3], in test [5], in [6] and in [10] was “inactive” each time. Moreover, the Potency entry in [9] was “inactive”. The outcome in [4] was inactive. Moreover, in test [8], the max activation was 0.239%.
As to `CO[Si](C)(C)OC`, the Potency entry in test [1], in [2], in [3], in test [5] and in test [6] was “inactive” throughout. For the same molecule, the call in [4] was inactive.
In the case of `COc1ccccc1N1CCN(CCCNc2cc(=O)n(C)c(=O)n2C)CC1`, the Potency entry in test [1], in test [2], in test [3], in test [5], in test [6] and in [10] was “inactive” in each case. In addition, the Potency result in [9] is “inactive”. The call in [4] was inactive. Also, in test [8], the max activation was -1.3%. Further, the Potency in test [7] was 11 µM (active).
In the case of `NS(=O)(=O)c1cc(-c2nn[nH]n2)c(NCc2cccs2)cc1Cl`, the Potency entry in [1], in test [2], in [3], in test [5], in test [10] and in test [9] was “inactive” each time. In addition, the Potency result in [7] is “inactive”. For the same molecule, the outcome in [4] was inactive. Also, the Potency in [6] is 13.3 µM (active).
Consider `CN1CCN(c2c(F)cc3c(=O)c(C(=O)O)cn(CCF)c3c2F)CC1`, for which the Potency result in test [1], in [2], in test [3], in test [5], in test [6] and in test [10] was “inactive” each time. The Potency entry in test [9] and in test [7] was “inactive” in each case. Also, the result in test [4] was inactive. Besides, the max activation in test [8] was -0.524%.
As to `N#Cc1ccc(C(c2ccc(C#N)cc2)n2cncn2)cc1`, the Potency entry in [1], in test [2], in test [3], in test [5], in test [6] and in test [10] was “inactive” each time. For the same molecule, the Potency result in test [9] and in test [7] was “inactive” in each case. Moreover, the result in test [4] was inactive. Moreover, the max activation in test [8] is 0.445%.

The values are drawn from PubChem BioAssay (Tox21).
